Myeloid diff 2 – myeloid differentiation induction; ER-HoxA9 myeloid progenitors, lysozyme-GFP differentiation, flow cytometry; calls only at 10 µM; 360,000 compounds, 1% hits; AID 624256;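 active = normalized GFP-positive differentiation at or above the plate's own cutoff, the solvent-only control mean plus 3 SD; inconclusive = no clear call, values can overlap the other calls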;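 note: cells exposed to compound for four days before flow analysis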
M1 ag – human M1 muscarinic receptor agonism; CHO-K1 hM1, Fluo-8 calcium fluorescence, agonist mode; 0% DMSO, 100% acetylcholine EC100; activation, % at 3 µM; 360,000 compounds, 0.33% hits; AID 588814;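 active = activation above the run's mean compound activation plus 3 SD, cut at about 16% in these data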;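 note: peak over basal fluorescence ratio within a 140 s kinetic read after compound addition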
CHRM1 PAM – positive allosteric modulators of human M1 muscarinic receptor; P11229; CHO-K1 hM1, Fluo-8 calcium fluorescence, ACh EC20; 0% = ACh EC20, 100% = maximal ACh; activation, % at 3 µM; 360,000 compounds, 0.088% hits; in the data active = activation above about 19%, passing the limit was not always enough
SKN-1 block – C. elegans SKN-1 inhibition | C. elegans VP596 Pgst-4::GFP/RFP ratio, acrylamide-induced, 24 h | inhibition, % at 21.8 µM | 360,000 compounds, 0.49% hits;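 active = interference check ratio from 0.5 to 1.5 plus GFP to RFP signal ratio inhibition reaching or exceeding a fixed threshold, cut at about 30% in these data, passing the limit was not always enough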
ATG4B inhibitor – inhibitors of human ATG4B cysteine protease. ATG4B cleavage of LC3-PLA2, NBD-HPC fluorescence, 1 h. 340,000 compounds, 0.51% hits. Q9Y4P1. inhibition, % at 8.33 µM; in the data active = inhibition above about 40%
Target sequence (Q9Y4P1 whole entry, looked up): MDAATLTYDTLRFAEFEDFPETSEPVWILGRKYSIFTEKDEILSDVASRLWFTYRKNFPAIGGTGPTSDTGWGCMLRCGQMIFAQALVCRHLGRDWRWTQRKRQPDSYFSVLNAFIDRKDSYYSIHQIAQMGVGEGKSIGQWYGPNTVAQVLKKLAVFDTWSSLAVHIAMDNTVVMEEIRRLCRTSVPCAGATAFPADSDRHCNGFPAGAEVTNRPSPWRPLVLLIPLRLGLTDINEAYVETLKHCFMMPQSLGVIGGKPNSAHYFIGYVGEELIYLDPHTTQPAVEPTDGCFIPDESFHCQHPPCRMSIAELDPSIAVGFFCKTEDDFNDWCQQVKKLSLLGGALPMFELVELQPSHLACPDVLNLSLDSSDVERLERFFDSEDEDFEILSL
CHRM1 antagonist – blocks human M1 muscarinic receptor; P11229; CHO-K1 hM1, Fluo-8 calcium fluorescence, ACh EC80 antagonist; inhibition, % at 3 µM; 360,000 compounds, 1.3% hits; AID 588852;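 active = percent inhibition above its own plate's cutoff, namely the mean of that plate's compound wells plus 3 SD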;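 note: peak over basal fluorescence ratio during 140 s after agonist addition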
Myeloid diff – compounds promoting myeloid differentiation; 2,300 compounds, 2% hits; shares compounds with Myeloid diff 2; calls only; ER-HoxA9 myeloid progenitors, GFP/Mac1 double-positive flow;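 active = share of green or green-and-red cells above 9 and 9% in run 1 or 4 and 3% in run 2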
GFP autofluor – counter-screen for myeloid differentiation promoters: compound fluorescence; shares compounds with Myeloid diff 2; ER-HoxA9 myeloid progenitors, no estrogen, GFP autofluorescence flow cytometry; vehicle wells 0%, positive control 100%; fluorescence response, % (concentration not given with the values); 2,300 compounds, 7.4% hits; AID 651707;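 active = over 5% cells positive for green fluorescent reporter, or over 2% positive for both it and APC stain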
Of the large screens only hits and unclear results are named; the others gave an inactive call (follow-up assays come after a bar, where shown). Only some compounds are listed: those with a hit (about 3.5% of all), similar ones and a draw of the others.

NC(=O)c1oc2ccccc2c1NC(=O)c1nc2ccccc2s1	none
Cc1ccc(N(Cc2ccccc2)C(=O)c2cc(S(=O)(=O)N3CCOCC3)ccc2N2CCCC2)cc1	none
O=C(Cc1ccc(Cl)cc1Cl)NCC1(N2CCOCC2)CCCCC1	none | Myeloid diff inactive | GFP autofluor inactive
COc1ccc(N(CC(=O)Nc2cc(OC)ccc2OC)S(C)(=O)=O)cc1	none | Myeloid diff inactive | GFP autofluor inactive
OC[C@@H](O)C(O)[C@@H](O)CO (some centres undefined)	none (no result: ATG4B inhibitor)
O=C(Nc1ccccc1)C(Cc1ccccc1)NC(=O)C12CC3CC(CC(C3)C1)C2 (centres undefined)	Myeloid diff 2 active | Myeloid diff inactive | GFP autofluor inactive
O=C1NC[C@H](CCCCN2CCN(CC3CCCCC3)C(=O)C2=O)N(CCC2CCCCC2)C1=O	none (no result: M1 ag, CHRM1 PAM, ATG4B inhibitor, CHRM1 antagonist)
CC(C)(C)c1ccc(OCCC(=O)NNC(=O)c2ccccc2)cc1	none
N/C(=N\OC(=O)C12CC3CC(CC(C3)C1)C2)c1cccnc1	none | Myeloid diff inactive | GFP autofluor inactive
CC(C)n1nnnc1C1c2ccccc2C(=O)N1Cc1ccco1 (centres undefined)	Myeloid diff 2 active (no result: M1 ag, CHRM1 PAM, ATG4B inhibitor, CHRM1 antagonist) | Myeloid diff inactive | GFP autofluor inactive
c1ccc(CNc2nc(-c3cccs3)nc3ccccc23)nc1	none | Myeloid diff inactive | GFP autofluor inactive
COc1ccc(NC(=S)N2CCN(c3ccc4c(c3)C3CCN(C(=O)OCc5ccccc5)C4C3)CC2)c(OC)c1 (centres undefined)	none (no result: ATG4B inhibitor)
CCOC(=O)Cc1csc(NC(=O)c2sc3nc4cc(C)ccc4cc3c2N)n1	none | Myeloid diff inactive | GFP autofluor inactive
N#Cc1ccccc1NCC(=O)N1CCN(S(=O)(=O)c2ccccc2)CC1	none
O=C(CSc1nnnn1-c1ccccc1)NCC1(N2CCOCC2)CCCCC1	none | Myeloid diff inactive | GFP autofluor inactive
CC(C)C(=O)Nc1ccc(NC(=S)NC(=O)c2ccccc2F)cc1	Myeloid diff 2 inconclusive
COc1ccc(C(=O)Nc2nccs2)cc1OC	Myeloid diff 2 active | Myeloid diff inactive | GFP autofluor inactive
COc1ccc([C@H]2C[C@@H](n3cc(COC(=O)c4ccccc4)nn3)[C@H](O)CN2C(=O)C2CCCCC2)cc1	none (no result: ATG4B inhibitor)
CC(=O)c1ccc(NC(=O)CSc2nnc(-c3ccncc3)n2C2CC2)cc1	none
O=C(CSc1n[nH]c(-c2ccccn2)n1)Nc1ccccc1F	none
CC1Cc2c([nH]c(=O)n(-c3ccccc3)c2=O)O1 (centres undefined)	none | Myeloid diff inactive | GFP autofluor inactive
CN(C)c1ncnc2c1ncn2C1OC(CO)C(O)C1O (centres undefined)	Myeloid diff 2 active | Myeloid diff inactive | GFP autofluor inactive
S=C(Nc1ccc(Oc2ccccc2)cc1)NC1CCCCC1	none
Cn1c(CC(=O)Nc2ccc(Cl)cc2)nnc1SCC(=O)N1CCOCC1	none
COc1ccc(F)cc1-c1cc(NC(C)=O)c2ncc(-c3cc(OC)c(OC)c(OC)c3)n2c1	Myeloid diff 2 active (no result: ATG4B inhibitor) | Myeloid diff inactive | GFP autofluor inactive
Cc1ccc(NC(=O)CN2C(=O)S/C(=C\c3cc(Cl)c(OCC(=O)O)c(Cl)c3)C2=O)cc1	none
CSCC[C@H](NC(=O)c1cccnc1)c1nnc2ccccn12	none
COc1ccc(N2CCN(c3ncnc4c3[nH]c3ccccc34)CC2)cc1	none
Cc1c(Cl)cccc1NC(=O)CNC(=O)c1cn(-c2ccccc2)nc1-c1cccnc1	none
CCOC(=O)c1c(NC(=S)Nc2ccc(Cl)cc2)sc2c1CCN(C)C2	Myeloid diff 2 active | Myeloid diff inactive | GFP autofluor 46.8
O=C1[C@H](Cc2ccccc2)NCC=CC[C@@H](c2ccc(Cl)cc2)N1Cc1ccc(Cl)cc1	none
